PubChem BioAssay (NCI)
About 83,000 compounds went through this panel and 20% of them were active in at least one assay; those are over-represented in the sample as a whole.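 Single-dose data. Exposure time 48 hours. Values below 10 considered active.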 Active and inactive are the calls of the source.

System: DU-145 prostate
Assay: NCI-60 one-dose screen, 48 h (100 = growth as untreated, 0 = no growth, -100 = all killed)
Details: 10 µM

SMILES | growth
O=C1c2ccccc2CCC1(Br)Br | 21.8% (inactive)
O=C(CNS(=O)(=O)Cc1ccccc1)NNc1ccccc1 | 67.2% (inactive)
COc1ccc(N)c2c1C(=O)c1ccccc1C2=O | 112% (inactive)
COc1cc(N)ccc1Nc1c2ccccc2nc2ccccc12 | 39.7% (inactive)
Cc1cc(C)c(N2C(=O)CC(Sc3ccccc3N)C2=O)c(C)c1 (configuration not stated) | 89.5% (inactive)
CCC(=O)Oc1ccc(/C=N/NC(N)=S)nc1 | 28.4% (inactive)
ClCCn1c(CCl)nc2ccc(Cl)cc21 | -59.3% (active)
Cc1cc(Cl)ccc1NC(=O)/C(Cl)=C1/Sc2ccccc2NC1=O | 121% (inactive)
CCOC(=O)[C@]1(Br)CC[C@@]1(Br)C(=O)OCC | 120% (inactive)
COc1ccc2c(c1)[nH]c1c(/C=C/c3ccccc3)nccc12 | 103% (inactive)
N#C/C(=C/N1C(=O)/C(=C/c2ccc([N+](=O)[O-])cc2)SC1=S)c1nc2ccccc2s1 | 104% (inactive)
CN(C)CCNc1cccc2sc3ccc(O)cc3c(=O)c12 | 43.6% (inactive)
NCc1c(O)ccc2ccccc12 | 109% (inactive)
O=C1c2cccc3cc([N+](=O)[O-])cc(c23)C(=O)N1CCN1CCCC1 | -30.9% (active)
Cc1cc(O)c2c(c1O)C(=O)C13C(=C2O)C(=O)C2C(O)C1C1C(O)C3C(=O)C3=C(O)c4c(O)cc(C)c(O)c4C(=O)C321 (configuration not stated) | -6.49% (active)
CC1CCC2(C(=O)O)CCC3(C)C(=CCC4C5(C)CC(O)C(O)C(C)(CO)C5C(O)CC43C)C2C1C (configuration not stated) | 110% (inactive)
COc1ccc2oc(-c3ccc(Cl)cc3)c(N3CCN(C)CC3)c2c1 | 24.3% (inactive)
Cc1cc(N=C2C=CC(=[N+](C)C)C=C2)c(N)cc1N | 104% (inactive)
O=c1[nH]cc(/C=N\Nc2ccccc2)c(=O)[nH]1 | 74.2% (inactive)
O=C(NC(=S)Nc1ccccn1)c1ccccc1 | 96.2% (inactive)

System: K-562 leukemia
Assay: as above
Details: 10 µM

SMILES | growth
O=C1c2ccccc2CCC1(Br)Br | -13.5% (active)
O=C(CNS(=O)(=O)Cc1ccccc1)NNc1ccccc1 | 9.47% (active)
COc1ccc(N)c2c1C(=O)c1ccccc1C2=O | 98.9% (inactive)
COc1cc(N)ccc1Nc1c2ccccc2nc2ccccc12 | 1.11% (active)
Cc1cc(C)c(N2C(=O)CC(Sc3ccccc3N)C2=O)c(C)c1 (configuration not stated) | 47.4% (inactive)
CCC(=O)Oc1ccc(/C=N/NC(N)=S)nc1 | 47.3% (inactive)
ClCCn1c(CCl)nc2ccc(Cl)cc21 | -23.7% (active)
Cc1cc(Cl)ccc1NC(=O)/C(Cl)=C1/Sc2ccccc2NC1=O | 88.7% (inactive)
CCOC(=O)[C@]1(Br)CC[C@@]1(Br)C(=O)OCC | 43.6% (inactive)
COc1ccc2c(c1)[nH]c1c(/C=C/c3ccccc3)nccc12 | 36.1% (inactive)
N#C/C(=C/N1C(=O)/C(=C/c2ccc([N+](=O)[O-])cc2)SC1=S)c1nc2ccccc2s1 | 77.5% (inactive)
CN(C)CCNc1cccc2sc3ccc(O)cc3c(=O)c12 | 22.7% (inactive)
NCc1c(O)ccc2ccccc12 | 99.1% (inactive)
O=C1c2cccc3cc([N+](=O)[O-])cc(c23)C(=O)N1CCN1CCCC1 | -10.2% (active)
Cc1cc(O)c2c(c1O)C(=O)C13C(=C2O)C(=O)C2C(O)C1C1C(O)C3C(=O)C3=C(O)c4c(O)cc(C)c(O)c4C(=O)C321 (configuration not stated) | 9.5% (active)
CC1CCC2(C(=O)O)CCC3(C)C(=CCC4C5(C)CC(O)C(O)C(C)(CO)C5C(O)CC43C)C2C1C (configuration not stated) | 106% (inactive)
COc1ccc2oc(-c3ccc(Cl)cc3)c(N3CCN(C)CC3)c2c1 | -24.7% (active)
Cc1cc(N=C2C=CC(=[N+](C)C)C=C2)c(N)cc1N | 57.3% (inactive)
O=[N+]([O-])c1cc(S(=O)(=O)Nc2ccccc2)ccc1Cl | 83.9% (inactive)
O=c1[nH]cc(/C=N\Nc2ccccc2)c(=O)[nH]1 | 8.14% (active)
O=C(NC(=S)Nc1ccccn1)c1ccccc1 | 143% (inactive)

System: MALME-3M melanoma
Assay: as above
Details: 10 µM

SMILES | growth
O=C1c2ccccc2CCC1(Br)Br | -45.8% (active)
O=C(CNS(=O)(=O)Cc1ccccc1)NNc1ccccc1 | 91.3% (inactive)
COc1ccc(N)c2c1C(=O)c1ccccc1C2=O | 88.2% (inactive)
COc1cc(N)ccc1Nc1c2ccccc2nc2ccccc12 | 95.7% (inactive)
Cc1cc(C)c(N2C(=O)CC(Sc3ccccc3N)C2=O)c(C)c1 (configuration not stated) | 77.5% (inactive)
CCC(=O)Oc1ccc(/C=N/NC(N)=S)nc1 | 59% (inactive)
ClCCn1c(CCl)nc2ccc(Cl)cc21 | -64.3% (active)
Cc1cc(Cl)ccc1NC(=O)/C(Cl)=C1/Sc2ccccc2NC1=O | 109% (inactive)
CCOC(=O)[C@]1(Br)CC[C@@]1(Br)C(=O)OCC | 75.4% (inactive)
COc1ccc2c(c1)[nH]c1c(/C=C/c3ccccc3)nccc12 | 69.2% (inactive)
N#C/C(=C/N1C(=O)/C(=C/c2ccc([N+](=O)[O-])cc2)SC1=S)c1nc2ccccc2s1 | 111% (inactive)
CN(C)CCNc1cccc2sc3ccc(O)cc3c(=O)c12 | 1.1% (active)
NCc1c(O)ccc2ccccc12 | 96.6% (inactive)
O=C1c2cccc3cc([N+](=O)[O-])cc(c23)C(=O)N1CCN1CCCC1 | -26.4% (active)
Cc1cc(O)c2c(c1O)C(=O)C13C(=C2O)C(=O)C2C(O)C1C1C(O)C3C(=O)C3=C(O)c4c(O)cc(C)c(O)c4C(=O)C321 (configuration not stated) | -2.77% (active)
CC1CCC2(C(=O)O)CCC3(C)C(=CCC4C5(C)CC(O)C(O)C(C)(CO)C5C(O)CC43C)C2C1C (configuration not stated) | 103% (inactive)
COc1ccc2oc(-c3ccc(Cl)cc3)c(N3CCN(C)CC3)c2c1 | 121% (inactive)
Cc1cc(N=C2C=CC(=[N+](C)C)C=C2)c(N)cc1N | 106% (inactive)
O=[N+]([O-])c1cc(S(=O)(=O)Nc2ccccc2)ccc1Cl | 105% (inactive)
O=c1[nH]cc(/C=N\Nc2ccccc2)c(=O)[nH]1 | 84.4% (inactive)
O=C(NC(=S)Nc1ccccn1)c1ccccc1 | 82.6% (inactive)
